# According to PubChem BioAssay (NCI):
# Values joined by “and” are separate entries in the source; they are usually repeats but may differ in a detail not shown here. Equal entries are not always repeated. Compounds without any hit were thinned out: in the full panel of roughly 83,000, 20% have a hit.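 Growth was measured after 48 h exposure to one concentration of compound in 96-well plates. Values under 10 count as active.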 Active and inactive are the calls of the source.
# Tested on: MDA-MB-468 breast
# Test: NCI-60 one-dose screen, 48 h (100 = growth as untreated, 0 = no growth, -100 = all killed)
# Settings: 10 µM unless noted
row,Compound,growth
1,COc1cc2nc3cc([N+](=O)[O-])ccc3c(NCCCNCCO)c2cc1OC,-49.4% (active)
2,NC(=O)c1cc(Cl)ccc1NC(=O)COc1ccccc1,21% (inactive)
3,O=C(Nc1nc(C(=O)N2CCN(C(c3ccccc3)c3ccccc3)CC2)cs1)c1ccc(NC2CCCCC2)c([N+](=O)[O-])c1,104% (inactive)
4,NC(N)=Nc1ccc(Oc2cccc(Nc3ccc(Br)c(C(F)(F)F)c3)c2)cc1,-10.6% (active)
5,Cn1c(=O)c2[nH]c(CCCCCCCCc3nc4ccccc4[nH]3)nc2n(C)c1=O,10.7% (inactive) and 21.7% (inactive)
6,Cc1csc(NC(c2ccc(Br)cc2)c2c(C)nc3ccccn23)n1 (centres undefined),93.5% (inactive)
7,COc1ccc2c(c1)c(-c1nn3cc(-c4ccncc4)nc3s1)cn2C,79.3% (inactive)
8,O=C(C(=Cc1ccccc1)C(=O)c1ccccc1)c1ccccc1,63.4% (inactive) and 89.4% (inactive)
9,ClC1=C(Cl)C(Cl)=C(Cl)C1=Cc1ccc(Cl)cc1,45.3% (inactive)
10,Cc1n(Cc2ccc3ccccc3c2)c(Cl)c(Cl)[n+]1Cc1ccc2ccccc2c1,-19.5% (active)
11,O=C1c2cccnc2C(=O)c2c1c(C(=O)NCCCN1CCCCC1)c1ccccn21,-73.9% (active)
12,COc1cc(-c2nn(-c3cccc(NC(=O)CCN4CCN(c5ccccc5)CC4)c3)cc2-c2ccncc2)ccc1Cl,28.8% (inactive)
13,CC[C@@H](C)OC(=O)c1nn(C(C)=O)c2ccccc12,82.4% (inactive)
14,C[C@H]1[C@H]2C3=CC[C@@H]4[C@@]5(C)C/C(=C/c6ccncc6)C(=O)C(C)(C)[C@@H]5CC[C@@]4(C)[C@]3(C)CC[C@@]2(C(=O)N2CCN(C)CC2)CC[C@@H]1C,41.1% (inactive)
